Records with an inconclusive call do not appear. The source made the active and inactive calls.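 How the source made its calls, unless noted: active means normalized viability below 100% at a tested concentration; inactive means the rest.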
What was measured:
[1] = growth inhibition of DIPG glioma cells, dose response, cell-based, SU-DIPG-XVII, MIPE5.0, CellTiter-Glo, qHTS (AID 1347060; cut-off not given, nearly all actives have AC50 up to about 26 µM;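 on AC50: cells exposed to compound for 48 hours before viability readout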); conditions: SU-DIPG-XVII viability, CellTiter-Glo ATP luminescence
[2] = growth inhibition of DIPG glioma cells, dose response, cell-based, SU-DIPG-XIII, MIPE4.0, CellTiter-Glo, qHTS (AID 1347061; cut-off not given, nearly all actives have AC50 up to about 37 µM;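 further: cells exposed to compound for 48 hours before readout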); conditions: SU-DIPG-XIII viability, CellTiter-Glo ATP luminescence
[3] = growth inhibition of DIPG glioma cells, dose response, cell-based, JHH-DIPG-1, MIPE4.0, CellTiter-Glo, qHTS (AID 1347062; cut-off not given, nearly all actives have AC50 up to about 27 µM;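 on AC50: cells exposed to compound for two days before readout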); conditions: JHH-DIPG-1 viability, CellTiter-Glo ATP luminescence
[4] = growth inhibition of DIPG glioma cells, dose response, cell-based, SU-DIPG-IV, MIPE4.0, CellTiter-Glo, qHTS (AID 1347063; cut-off not given, nearly all actives have AC50 up to about 30 µM;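 further: compound exposure lasted 48 hours before the viability readout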); conditions: SU-DIPG-IV viability, CellTiter-Glo ATP luminescence
[5] = growth inhibition of DIPG glioma cells, dose response, cell-based, SU-DIPG-XIII, MIPE5.0, CellTiter-Glo, qHTS (AID 1347064; cut-off not given, nearly all actives have AC50 up to about 23 µM;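 on AC50: cells exposed to compound for 48 hours before the viability read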); conditions: SU-DIPG-XIII viability, CellTiter-Glo ATP luminescence
[6] = viability loss in pontine glioma line – cell-based, SU-DIPG-XXV, MIPE5.0, CellTiter-Glo, qHTS, dose response (AID 1347065; cut-off not given, nearly all actives have AC50 up to about 26 µM;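 further: cells exposed to compound for 48 hours before ATP readout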); conditions: CellTiter-Glo ATP luminescence
[7] = SU-DIPG-VI glioma cell viability, MIPE4.0 library, CellTiter-Glo luminescence, qHTS (AID 1347066; cut-off not given, nearly all actives have AC50 up to about 30 µM;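 further: cells exposed to compound for 48 hours before readout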); conditions: CellTiter-Glo ATP luminescence
[8] = JHH-DIPG-1 glioma cell viability, MIPE5.0 library, CellTiter-Glo luminescence, qHTS (AID 1347067; cut-off not given, nearly all actives have AC50 up to about 26 µM;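 further: cells exposed to compound for 48 hours before readout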); conditions: JHH-DIPG-1 glioma viability, CellTiter-Glo ATP luminescence
[9] = SU-DIPG-XXV glioma cell viability, MIPE5.0 library, qHTS (AID 1347068; cut-off not given, nearly all actives have IC50 up to about 30 µM;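 on IC50: cells exposed to compound for 48 hours before viability readout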)
[10] = sensitizers of A549 cells to miR-34 induction, primary screen, imaging, A549 dox-inducible miR-34, nuclei and caspase counts (AID 1347080;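 active means compounds whose cell count with miR-34 switched on is under 0.7 times the count with it off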); conditions: A549 miR-34 inducible, Hoechst nuclei count, 48 h
[11] = modifiers of HSF1 nuclear foci, imaging, Selleck Cancer Library (AID 1347162; in the data active means plate-normalised HSF1 focus index below about 0.46); conditions: human cells, at 10 µM; SSMD: measured here: HSF1 foci SSMD mean; cell count: measured here: cell number; plate-normalised HSF1 focus index: stronger effect = lower value
[12] = survival rescue of mitochondrial mutant cells in low glucose, primary screen, MELAS cybrids, Rieske KO mouse fibroblasts, CellTiter-Glo (AID 1508586;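 active means mean z-score across replicates of 1.96 or higher in either the MELAS or the Rieske mutant cell line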;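 further: z relative to plate mean and SD of compound and empty wells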)
[13] = ovarian cancer cell viability with rucaparib, profiling panel, oncology-focused library, rucaparib conditional (AID 1508598); conditions: patient-derived ovarian cancer cells, CellTiter-Glo viability, 144 h, stronger effect = lower value
[14] = stronger effect = lower value, cell number ratio, induced over uninduced
[15] = measured here: relative caspase fold change +Dox/-Dox
[16] = measured here: total cells with miR-34 induction, stronger effect = lower value
[17] = measured here: total cells without miR-34 induction
[18] = MELAS cybrid survival, CellTiter-Glo 48 h, stronger effect = higher value
[19] = Rieske KO mouse fibroblast survival, CellTiter-Glo 72 h
[20] = at 0.000305 µM, OCI-C5x cells, with rucaparib 10 µM, 100% = cells with rucaparib alone
[21] = at 0.000305 µM, OCI-C5x cells, without rucaparib
[22] = at 0.000305 µM, OCI-P5x cells, with rucaparib 20 µM, 100% = cells with rucaparib alone
[23] = at 0.000305 µM, OCI-P5x cells, without rucaparib
[24] = at 0.00122 µM, OCI-C5x cells, with rucaparib 10 µM, 100% = cells with rucaparib alone
[25] = at 0.00122 µM, OCI-C5x cells, without rucaparib
[26] = at 0.00122 µM, OCI-P5x cells, with rucaparib 20 µM, 100% = cells with rucaparib alone
[27] = at 0.00122 µM, OCI-P5x cells, without rucaparib
[28] = at 0.00488 µM, OCI-C5x cells, with rucaparib 10 µM, 100% = cells with rucaparib alone
[29] = at 0.00488 µM, OCI-C5x cells, without rucaparib
[30] = at 0.00488 µM, OCI-P5x cells, with rucaparib 20 µM, 100% = cells with rucaparib alone
[31] = at 0.00488 µM, OCI-P5x cells, without rucaparib
[32] = at 0.0195 µM, OCI-C5x cells, with rucaparib 10 µM, 100% = cells with rucaparib alone
[33] = at 0.0195 µM, OCI-C5x cells, without rucaparib
[34] = at 0.0195 µM, OCI-P5x cells, with rucaparib 20 µM, 100% = cells with rucaparib alone
[35] = at 0.0195 µM, OCI-P5x cells, without rucaparib
[36] = at 0.0781 µM, OCI-C5x cells, with rucaparib 10 µM, 100% = cells with rucaparib alone
[37] = at 0.0781 µM, OCI-C5x cells, without rucaparib
[38] = at 0.0781 µM, OCI-P5x cells, with rucaparib 20 µM, 100% = cells with rucaparib alone
[39] = at 0.0781 µM, OCI-P5x cells, without rucaparib
[40] = at 0.313 µM, OCI-C5x cells, with rucaparib 10 µM, 100% = cells with rucaparib alone
[41] = at 0.313 µM, OCI-C5x cells, without rucaparib
[42] = at 0.313 µM, OCI-P5x cells, with rucaparib 20 µM, 100% = cells with rucaparib alone
[43] = at 0.313 µM, OCI-P5x cells, without rucaparib
[44] = at 1.25 µM, OCI-C5x cells, with rucaparib 10 µM, 100% = cells with rucaparib alone
[45] = at 1.25 µM, OCI-C5x cells, without rucaparib
[46] = at 1.25 µM, OCI-P5x cells, with rucaparib 20 µM, 100% = cells with rucaparib alone
[47] = at 1.25 µM, OCI-P5x cells, without rucaparib
[48] = at 5 µM, OCI-C5x cells, with rucaparib 10 µM, 100% = cells with rucaparib alone
[49] = at 5 µM, OCI-C5x cells, without rucaparib
[50] = at 5 µM, OCI-P5x cells, with rucaparib 20 µM, 100% = cells with rucaparib alone
[51] = at 5 µM, OCI-P5x cells, without rucaparib

CN1CCC(CNc2ccc3ncc(-c4cccc(OC(F)(F)F)c4)n3n2)CC1
active: AC50 [1] 8.33 µM | AC50 [2] 18.7 µM | AC50 [3] 13.2 µM | AC50 [4] 18.7 µM | AC50 [5] 10.5 µM | AC50 [6] 5.25 µM | AC50 [7] 20.9 µM | AC50 [8] 2.63 µM | IC50 [9] 23.5 µM | viability [13, 22] 97.3% | viability [13, 23] 92.4% | viability [13, 27] 94.8% | viability [13, 30] 96.7% | viability [13, 31] 87.9% | viability [13, 34] 99.2% | viability [13, 35] 88% | viability [13, 38] 93.6% | viability [13, 39] 82.1% | viability [13, 42] 89.6% | viability [13, 43] 80.8% | viability [13, 45] 98% | viability [13, 46] 82.6% | viability [13, 47] 70.9% | viability [13, 50] 50.5% | viability [13, 51] 46.6%
inactive: fold change [10, 14] 0.872 | plate-normalised HSF1 focus index [11] 1.1 | z-score [12, 18] -0.102 | viability [13, 20] 112% | viability [13, 21] 115% | viability [13, 24] 110% | viability [13, 25] 113% | viability [13, 26] 100% | viability [13, 28] 106% | viability [13, 29] 106% | viability [13, 32] 110% | viability [13, 33] 114% | viability [13, 36] 107% | viability [13, 37] 109% | viability [13, 40] 110% | viability [13, 41] 104% | viability [13, 44] 130% | viability [13, 48] 123% | viability [13, 49] 115%
-1.76: z-score [12, 19]
7290: cell count [11]
1.66: SSMD [11]
4380: cell count [10, 16]
5020: cell count [10, 17]
0.583: fold change [10, 15]

CN1c2cc(O)c(N=NC(N)=O)cc2CC1S(=O)(=O)O (centres undefined)
10300: cell count [10, 17]
inactive: outcome [1] | outcome [2] | outcome [3] | outcome [4] | outcome [5] | outcome [6] | outcome [7] | outcome [8] | outcome [9] | fold change [10, 14] 0.929 | z-score [12, 18] -0.39
9600: cell count [10, 16]
0.61: fold change [10, 15]
0.79: z-score [12, 19]

O=C(NCc1ccccc1)c1csc(Nc2ccncn2)n1
0.977: fold change [10, 15]
inactive: fold change [10, 14] 0.918 | z-score [12, 18] -0.235
active: AC50 [1] 18.6 µM | AC50 [2] 20.9 µM | AC50 [3] 4.18 µM | AC50 [4] 9.35 µM | AC50 [5] 14.8 µM | AC50 [6] 16.6 µM | AC50 [7] 16.6 µM | AC50 [8] 16.6 µM | IC50 [9] 23.5 µM
4990: cell count [10, 16]
5440: cell count [10, 17]
-0.0999: z-score [12, 19]

CCC[C@H](NC(=O)/C(C#N)=C/c1cccc(Br)n1)c1ccccc1
active: AC50 [1] 3.32 µM | AC50 [2] 26.4 µM | AC50 [3] 3.32 µM | AC50 [4] 2.35 µM | AC50 [5] 3.32 µM | AC50 [6] 2.63 µM | AC50 [7] 9.35 µM | AC50 [8] 4.68 µM | IC50 [9] 16.6 µM | plate-normalised HSF1 focus index [11] 0.0433 | viability [13, 22] 94.8% | viability [13, 26] 95.1% | viability [13, 30] 98.7% | viability [13, 46] 46.8% | viability [13, 48] 8.18% | viability [13, 50] 2.03% | viability [13, 51] 8.95%
-18.6: SSMD [11]
inactive: viability [13, 20] 119% | viability [13, 21] 122% | viability [13, 23] 113% | viability [13, 24] 114% | viability [13, 25] 137% | viability [13, 27] 111% | viability [13, 28] 121% | viability [13, 29] 137% | viability [13, 31] 114% | viability [13, 32] 111% | viability [13, 33] 135% | viability [13, 34] 104% | viability [13, 35] 110% | viability [13, 36] 108% | viability [13, 37] 128% | viability [13, 38] 104% | viability [13, 39] 128% | viability [13, 40] 126% | viability [13, 41] 134% | viability [13, 42] 102% | viability [13, 43] 123% | viability [13, 44] 106% | viability [13, 45] 141% | viability [13, 47] 111% | viability [13, 49] 102%
6540: cell count [11]

Cc1ccccc1C(C(=O)NC1CCCCC1)N(C(=O)Cn1ccnc1C)c1cccc(F)c1 (centres undefined)
9500: cell count [10, 17]
8020: cell count [10, 16]
inactive: outcome [1] | outcome [2] | outcome [3] | outcome [4] | outcome [5] | outcome [6] | outcome [7] | outcome [8] | outcome [9] | fold change [10, 14] 0.844 | z-score [12, 18] 0.145
0.447: fold change [10, 15]
0.11: z-score [12, 19]

CCN(CC)Cc1ccc2cc(COC(=O)Nc3ccc(C(=O)NO)cc3)ccc2c1
1250: cell count [10, 17]
1260: cell count [10, 16]
0.529: fold change [10, 15]
active: AC50 [1] 5.25 µM | AC50 [2] 11.8 µM | AC50 [3] 2.64 µM | AC50 [4] 5.26 µM | AC50 [5] 2.63 µM | AC50 [6] 1.66 µM | AC50 [7] 1.66 µM | AC50 [8] 1.48 µM | IC50 [9] 18.6 µM
-3.38: z-score [12, 19]
inactive: fold change [10, 14] 1.01 | z-score [12, 18] 1.32

NC(=O)c1ccc(N(C(N)=O)c2c(F)cccc2F)nc1-c1ccc(F)cc1F
10300: cell count [10, 17]
-0.467: z-score [12, 19]
9290: cell count [10, 16]
0.736: fold change [10, 15]
inactive: outcome [1] | outcome [2] | outcome [3] | outcome [4] | outcome [5] | outcome [6] | outcome [7] | outcome [8] | outcome [9] | fold change [10, 14] 0.9 | z-score [12, 18] -0.391

c1ccc(CNc2nc(NCc3ccccc3)c3ccccc3n2)cc1
active: AC50 [1] 14.8 µM | AC50 [2] 7.43 µM | AC50 [3] 23.5 µM | AC50 [4] 20.9 µM | AC50 [5] 16.6 µM | AC50 [6] 9.34 µM | AC50 [7] 23.5 µM | AC50 [8] 10.5 µM | IC50 [9] 29.5 µM
-0.855: z-score [12, 19]
inactive: fold change [10, 14] 0.814 | z-score [12, 18] -0.415
4310: cell count [10, 17]
0.477: fold change [10, 15]
3510: cell count [10, 16]

Source: PubChem BioAssay
